Compounds without any hit were thinned out: in the full panel of roughly 79,000, 15% have a hit. Activity calls are given as the source filed them. No stated cut-off is given here; in the data, active means growth inhibition above about 70%; inactive means the rest.
What was measured:
[1] = NCI Yeast Anticancer Drug Screen. Data for the rad52 strain (AID 147);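 further: 0% = growth of vehicle-treated control cultures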; details: S. cerevisiae rad52 mutant growth inhibition, stronger effect = higher value
Outline: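 Screen used a yeast mutant impaired in DNA repair. After compound exposure, growth was measured. Values reflect inhibition compared with vehicle-treated cells.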

[2] = NCI Yeast Anticancer Drug Screen. Data for the wt1 strain (AID 149);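 further: 0% = growth of vehicle-treated wt1 cultures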; details: S. cerevisiae wt1 strain (SPY 50644) growth inhibition, stronger effect = higher value
Outline: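 Vehicle-normalised growth inhibition; strain wt1; compound exposure.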

[3] = NCI Yeast Anticancer Drug Screen. Data for the rad50EPP+ strain (AID 151);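 further: 0% = growth of vehicle-treated control cultures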; details: S. cerevisiae rad50 mutant strain, stronger effect = higher value
Outline: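 Exposing the rad50EPP+ strain to each compound, growth was compared with vehicle-only cultures to give inhibition.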

[4] = NCI Yeast Anticancer Drug Screen. Data for the rad50 strain (AID 155);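 further: 0% = growth of vehicle-only cultures of the same strain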; details: S. cerevisiae rad50 strain growth inhibition, stronger effect = higher value
Outline: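 A DNA repair-deficient yeast mutant serves as the test organism; compound-induced growth inhibition is calculated against vehicle-treated cells.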

[5] = NCI Yeast Anticancer Drug Screen. Data for the mec2-1 strain (AID 157); details: S. cerevisiae mec2-1 strain, stronger effect = higher value
Outline: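 Readout is yeast growth inhibition, normalised to vehicle-treated controls, in the mec2-1 strain exposed to compound.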

[6] = NCI Yeast Anticancer Drug Screen. Data for the sgs1 mgt1 strain (AID 161);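 further: 0% = growth of cultures given vehicle only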; details: S. cerevisiae sgs1 mgt1 strain, stronger effect = higher value
Outline: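 Percent growth inhibition was derived by comparing compound-exposed mutant yeast with vehicle-exposed cultures. The strain carries alterations in DNA damage repair.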

[7] = NCI Yeast Anticancer Drug Screen. Data for the CLN2oe strain (AID 163);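 further: 0% = growth of vehicle-only control cultures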; details: S. cerevisiae CLN2oe strain, stronger effect = higher value
Outline: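 Values reflect how much compound exposure reduced yeast growth, referenced to vehicle-exposed cells. Assay organism is a strain with a defined genetic change affecting cell-cycle control.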

[8] = NCI Yeast Anticancer Drug Screen. Data for the cln2 rad14 strain (AID 165);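 further: 0% = growth equal to vehicle treated cultures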; details: S. cerevisiae cln2 rad14 strain, stronger effect = higher value
Outline: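 Relative to vehicle controls, growth inhibition of compound-treated cln2 rad14 yeast was recorded.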

[9] = NCI Yeast Anticancer Drug Screen. Data for the bub3 strain (AID 167); details: S. cerevisiae bub3 mutant strain, stronger effect = higher value
Outline: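 Inhibition values come from growth of compound-treated mutant yeast normalised to vehicle-treated controls.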

[10] = NCI Yeast Anticancer Drug Screen. Data for the wt2 strain (AID 169);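 further: 0% = growth of vehicle-treated yeast cultures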; details: S. cerevisiae wt2 strain growth inhibition, stronger effect = higher value
Outline: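 Values express reduction in yeast growth under compound treatment, referenced to vehicle-treated cells.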

[11] = NCI Yeast Anticancer Drug Screen. Data for the mlh1 strain (AID 171);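 further: 0% = growth of vehicle-treated control cultures of the same strain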; details: S. cerevisiae mlh1 strain growth inhibition, stronger effect = higher value
Outline: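 Steps: expose the defined-mutant yeast strain to compound; expose a parallel culture to vehicle; measure growth; express compound effect as inhibition relative to the vehicle culture.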

[12] = NCI Yeast Anticancer Drug Screen. Data for the sgs1 strain (AID 173);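 further: 0% = growth of vehicle-only control cultures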; details: S. cerevisiae sgs1 mutant, stronger effect = higher value
Outline: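 Treat defined-mutant yeast with compound; measure growth; calculate inhibition relative to vehicle-treated cells.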

[13] = NCI Yeast Anticancer Drug Screen. Data for the mlh1 rad18 strain (AID 175); details: S. cerevisiae mlh1 rad18 strain growth inhibition, stronger effect = higher value
Outline: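 Test agents were incubated with a yeast strain of defined genotype (DNA damage repair defect). Inhibition of growth was derived by comparison with vehicle-exposed cultures.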

[14] = NCI Yeast Anticancer Drug Screen. Data for the rad18 strain (AID 177); details: S. cerevisiae rad18 mutant growth inhibition, stronger effect = higher value
Outline: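 A genetically defined yeast mutant impaired in DNA damage repair was treated with test compounds, then its growth was measured against cultures receiving vehicle alone.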

[15] = at 5.0 µM (retest, dose inferred, filed as 0.5)
[16] = at 50.0 µM (retest, dose inferred, filed as 5.0)

Measured: growth inhibition

CCCc1[nH]nc(C(N)=O)c1N=NN(C)C
active: [1]; at 33.0 µM 90% | [1]; at 100.0 µM 96% | [3]; at 33.0 µM 82% | [3]; at 100.0 µM 95% | [4]; at 33.0 µM 83% | [4]; [16] 81% | [4]; at 50.0 µM 94.8% | [4]; at 100.0 µM 94% | [12]; at 100.0 µM 85% | [13]; at 50.0 µM 73.5% | [14]; at 33.0 µM 83% | [14]; at 100.0 µM 94%
inactive: [1]; at 1.2 µM 2% | [1]; at 3.7 µM 12% | [1]; at 11.0 µM 37% | [2]; at 1.2 µM -6% | [2]; at 3.7 µM -4% | [2]; at 11.0 µM -7% | [2]; at 33.0 µM -4% | [2]; at 100.0 µM 5% | [3]; at 1.2 µM 2% | [3]; at 3.7 µM 16% | [3]; at 11.0 µM 43% | [4]; at 1.2 µM 3% | [4]; at 3.7 µM 4% | [4]; [15] -108% | [4]; at 11.0 µM 31% | [5]; at 1.2 µM 1% | [5]; at 3.7 µM -1% | [5]; [15] -44% | [5]; at 11.0 µM -14% | [5]; at 33.0 µM 11% | [5]; [16] -15% | [5]; at 50.0 µM 14.1% | [5]; at 100.0 µM 63% | [6]; [15] -55% | [6]; [16] 18% | [6]; at 50.0 µM 44.1% | [7]; at 1.2 µM -3% | [7]; at 3.7 µM -3% | [7]; at 11.0 µM 2% | [7]; at 33.0 µM -3% | [7]; at 100.0 µM 5% | [8]; [15] -59% | [8]; [16] -48% | [8]; at 50.0 µM 13.4% | [9]; at 1.2 µM -13% | [9]; at 3.7 µM -9% | [9]; [15] -60% | [9]; at 11.0 µM -5% | [9]; at 33.0 µM -6% | [9]; [16] -73% | [9]; at 50.0 µM -0.25% | [9]; at 100.0 µM 4% | [10]; at 1.2 µM -1% | [10]; at 3.7 µM 0% | [10]; at 11.0 µM -1% | [10]; at 33.0 µM 3% | [10]; at 100.0 µM 10% | [11]; at 1.2 µM 7% | [11]; at 3.7 µM -5% | [11]; at 11.0 µM -2% | [11]; at 33.0 µM 0% | [11]; at 100.0 µM 11% | [12]; at 1.2 µM 0% | [12]; at 3.7 µM -3% | [12]; at 11.0 µM 24% | [12]; at 33.0 µM 56% | [13]; [15] -120% | [13]; [16] 13% | [14]; at 1.2 µM -2% | [14]; at 3.7 µM 6% | [14]; at 11.0 µM 32%

Oc1ccc(C=Nc2ccccc2O)cc1
inactive: [1]; at 1.2 µM 34% | [1]; at 3.7 µM 52% | [1]; at 11.0 µM 56% | [2]; at 1.2 µM 28% | [2]; at 3.7 µM 28% | [2]; at 11.0 µM 25% | [2]; at 33.0 µM 27% | [2]; at 100.0 µM 39% | [3]; at 1.2 µM 35% | [3]; at 3.7 µM 68% | [4]; at 1.2 µM 68% | [4]; [15] 13% | [5]; at 1.2 µM 23% | [5]; at 3.7 µM 29% | [5]; [15] 26% | [5]; at 11.0 µM 33% | [5]; at 33.0 µM 44% | [5]; [16] 14% | [5]; at 50.0 µM 23% | [5]; at 100.0 µM 65% | [6]; [15] 15% | [6]; [16] 42% | [6]; at 50.0 µM 28.8% | [7]; at 1.2 µM 47% | [7]; at 3.7 µM 58% | [7]; at 11.0 µM 60% | [7]; at 33.0 µM 56% | [7]; at 100.0 µM 64% | [8]; [15] 11% | [8]; [16] 31% | [8]; at 50.0 µM 1.55% | [9]; [15] 55% | [10]; at 1.2 µM 25% | [10]; at 3.7 µM 30% | [10]; at 11.0 µM 33% | [10]; at 33.0 µM 43% | [10]; at 100.0 µM 65% | [11]; at 1.2 µM 32% | [11]; at 3.7 µM 45% | [11]; at 11.0 µM 36% | [11]; at 33.0 µM 45% | [12]; at 1.2 µM 32% | [12]; at 3.7 µM 36% | [12]; at 11.0 µM 37% | [12]; at 33.0 µM 51% | [12]; at 100.0 µM 67% | [13]; [15] 48% | [14]; at 1.2 µM 61%
active: [1]; at 33.0 µM 75% | [1]; at 100.0 µM 88% | [3]; at 11.0 µM 90% | [3]; at 33.0 µM 90% | [3]; at 100.0 µM 94% | [4]; at 3.7 µM 85% | [4]; at 11.0 µM 81% | [4]; at 33.0 µM 84% | [4]; [16] 80% | [4]; at 50.0 µM 78.8% | [4]; at 100.0 µM 90% | [9]; at 1.2 µM 75% | [9]; at 3.7 µM 82% | [9]; at 11.0 µM 81% | [9]; at 33.0 µM 83% | [9]; [16] 86% | [9]; at 50.0 µM 80.3% | [9]; at 100.0 µM 92% | [11]; at 100.0 µM 73% | [13]; [16] 86% | [13]; at 50.0 µM 70% | [14]; at 3.7 µM 78% | [14]; at 11.0 µM 76% | [14]; at 33.0 µM 75% | [14]; at 100.0 µM 85%

On1cnc(=S)c2[nH]cnc21
inactive: [1]; at 1.2 µM -28% | [1]; at 3.7 µM -27% | [1]; at 11.0 µM -29% | [1]; at 33.0 µM -26% | [1]; at 100.0 µM -35% | [2]; at 1.2 µM -31% | [2]; at 3.7 µM -33% | [2]; at 11.0 µM -30% | [2]; at 33.0 µM -39% | [2]; at 100.0 µM -42% | [3]; at 1.2 µM -23% | [3]; at 3.7 µM -39% | [3]; at 11.0 µM -11% | [3]; at 33.0 µM -37% | [3]; at 100.0 µM -41% | [4]; at 1.2 µM -63% | [4]; at 3.7 µM -33% | [4]; [15] 24% | [4]; at 11.0 µM -65% | [4]; at 33.0 µM -62% | [4]; at 50.0 µM -7.05% | [4]; at 100.0 µM -55% | [5]; at 1.2 µM 31% | [5]; at 3.7 µM 9% | [5]; [15] 15% | [5]; at 11.0 µM 11% | [5]; at 33.0 µM -2% | [5]; at 50.0 µM 1.85% | [5]; at 100.0 µM -1% | [6]; [15] 36% | [6]; at 50.0 µM 9.3% | [7]; at 1.2 µM 23% | [7]; at 3.7 µM 9% | [7]; at 11.0 µM -10% | [7]; at 33.0 µM 19% | [7]; at 100.0 µM 11% | [9]; at 1.2 µM -29% | [9]; at 3.7 µM -6% | [9]; [15] 17% | [9]; at 11.0 µM -17% | [9]; at 33.0 µM -3% | [9]; at 50.0 µM -6.65% | [9]; at 100.0 µM -8% | [10]; at 1.2 µM 2% | [10]; at 3.7 µM -6% | [10]; at 11.0 µM -11% | [10]; at 33.0 µM -4% | [10]; at 100.0 µM -19% | [11]; at 1.2 µM -6% | [11]; at 3.7 µM -14% | [11]; at 11.0 µM -28% | [11]; at 33.0 µM -29% | [11]; at 100.0 µM -37% | [12]; at 1.2 µM -22% | [12]; at 3.7 µM -26% | [12]; at 11.0 µM -16%
active: [4]; [16] 74% | [5]; [16] 99% | [6]; [16] 100% | [9]; [16] 99%
